This note sets out measurements from PubChem BioAssay (NCI).

Values joined by “and” are separate entries in the source; they are usually repeats but may differ in a detail not shown here. Equal values may be shown once. This is part of a sample that, as a whole, favours compounds with a hit. Of some 83,000 tested, about 20% had one in any assay.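 Negative percent growth values reflect cell death: -40 means 40% of the cells present at the start died, and -100 means all died.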 A number with no mark means an inactive call. Active and inactive are the calls of the source. Rule for the calls: active = growth percent below 10; inactive = the rest.

The assay deals with MDA-MB-468 breast. In words: NCI-60 one-dose screen, 48 h (100 = growth as untreated, 0 = no growth, -100 = all killed). The following applies: 10 µM unless noted.

For `O=c1c2ccccc2nc2n1Cc1nc3ccccc3c(=O)n1C2`, the growth was 90.6%.

Regarding `c1cc2[nH]ncc2cc1-c1nc2ccc3[nH]ncc3c2c2c1CCCC2`, the growth is -3.32% (active).

With `CCCCCCN(CCCCCC)CC(O)c1cccc2ccc(Cl)cc12` (centres undefined), the growth is 87.6%.

As to `COc1ccccc1C(=O)O/N=C(\N)Cc1cccc2ccccc12`, the growth was 61.6%.

`c1ccc(-c2nc(N3CCCNCC3)c3nc(-c4ccccc4)oc3n2)cc1`: the growth was -52.9% (active).

With `Cn1cc(-c2nc(-c3c[nH]c4ncccc34)cs2)c2ccccc21`, the growth is -19% (active).

`COc1ccc(NC(=O)c2ccc3c(c2)nc(-c2ccc(Cl)cc2)n3-c2cc(C(C)(C)C)[nH]n2)cc1`: the growth is 87.5%.

As for `CCC(=C(c1ccc(OCCN(C)C)cc1)c1ccc(OCCN(C)C)cc1)c1ccc(Cl)cc1`, the growth is -82.8% (active).

As for `O=C(Cc1nc2ccc([N+](=O)[O-])cc2nc1CC(=O)c1cccnc1)c1cccnc1`, the growth was 75.7%.

In the case of `C=C[C@H]1C[C@@H]2C[C@@H]3[C@H]4C/C=C\C(=O)NCCCC5NC(=O)C(=C(O)/C=C/[C@@H]4CC(=O)[C@H]3[C@@H]2[C@H]1C)C5=O` (some centres undefined), the growth is -29.9% (active).

Regarding `COc1ccc([C@@H]2[C@@H](Oc3ccccc3)C(=O)N2c2cc(OC)c(OC)c(OC)c2)cc1F`, the growth is 4.05% (active).

In the case of `COc1ccc(-c2cc(C(=O)N3N=C(c4ccc(N)cc4)CC3c3ccccc3)c3ccccc3n2)cc1` (centres undefined), the growth is 29.3%.

As to `CNC(=O)c1cccnc1`, the growth is 106%.

For `O=CC(O)C(O)C(O)CO` (centres undefined), the growth is 104% and 102%.

With `Cc1nc(N)nc2c1CCC(Nc1ccccc1)S2` (centres undefined), the growth was 100%.

In the case of `N/C(=N\C(N)=N\c1nc2ccccc2s1)c1cccc(F)c1`, the growth was 92.9% [5 µM].

Regarding `COc1ccc(/C=C/C(=O)Nc2cccnc2Nc2ccc(F)cc2)cc1`, the growth is 84%.

On to `Cc1ccc(OCCn2ccc(=O)n(CCOc3ccc(Cl)cc3C(=O)c3cc(C)cc(C)c3)c2=O)cc1`, for which the growth was -0.179% (active).

On to `Cc1ccc(N2C(=O)C=CC2=O)cc1`, for which the growth was -25.2% (active).

For the compound `COc1cc(/C=C/C(=O)c2ccc(Nc3ncnc4cc(OC)c(OC)cc34)cc2)cc(OC)c1`, the growth was 101%.

For `COc1ccc(-c2nc(SCC(=O)Nc3nc4ccc(C)cc4s3)[nH]c(=O)c2C#N)cc1OC`, the growth was 100%.

In the case of `CC(C)(C)c1ccc(Cn2c(-c3nonc3N)nc3ccccc32)cc1`, the growth is 47.6%.

Take `Nc1nc(-c2ccccc2Cl)cc(-c2ccc(Cl)cc2Cl)n1`: the growth is 18.6%.

As for `O=C1C=CC(=O)N1c1cccc(N2C(=O)C=CC2=O)c1`, the growth is 51.5%.

Turning to `COc1ccc(NC(=O)c2ccccc2-c2ccccc2)c(C(N)=O)c1`, the growth was 27.3%.

As for `COc1cc2c(Oc3ccc4[nH]c(C)cc4c3F)ncnc2cc1OCCCN1CCCC1`, the growth was 99.4%.

For `COc1ccccc1NC(=O)N/C(N)=N/c1nc2ccccc2s1`, the growth was 14.2%.

With `CN[C@@H](CCCNC(N)=NC/C=C(/C)CCC=C(C)C)C(=O)N(C)[C@@H](CCCNC(N)=NCC=C(C)C)C(=O)N[C@H](C)[C@H](OS(=O)(=O)O)c1ccc(OS(=O)(=O)O)c(COS(=O)(=O)O)c1`, the growth was 97.3%.

On to `Cc1oc(-c2ccc(Cl)cc2)nc1C1=NN(C(=O)c2ccncc2)C(c2ccccc2)C1` (centres undefined), for which the growth was 108%.

For `O=C(NNC(=O)c1cccc(Cl)c1)c1ccccc1`, the growth is 94.4%.

On to `COc1ccc(C2=C/C(=C\c3ccccc3O)C(=O)N2Cc2ccccc2)cc1`, for which the growth is 53.7%.

For `CCN(CC)Cc1cc(Nc2c3ccc(Cl)cc3nc3ccc(OC)cc23)ccc1O`, the growth was 60.5%.

Take `O=C(Nc1cccc(C(=O)N2CCc3ccc(Cl)cc32)c1)c1ccco1`: the growth is -0.651% (active).

Consider `COc1ccc(-c2cc(-c3ccc(OC)c(OC)c3)nc(SCCCCCC(=O)NO)n2)cc1`, for which the growth is 54.8%.

As for `CCOC(=O)c1nnn(C(Cc2ccccc2Cl)C(=O)OCC)c1C` (centres undefined), the growth was 110%.

In the case of `CCc1c(Nc2ccc(C)cc2)[nH]c(N)nc1=S`, the growth was 97.3%.

Turning to `Fc1ccc2c(c1)c(-c1nc(-c3c[nH]c4ncccc34)cs1)cn2CCCN1CCCCC1`, the growth was 76.6%.

Consider `CCN(CC)c1ccc2c(c1)Oc1nc(N)c(C#N)c(N)c1C2Sc1ccc(C)cc1` (centres undefined), for which the growth is -88.4% (active).

Consider `CCCOC(=O)Nc1nc2ccc(SCC(C)C)cc2s1`, for which the growth is -9.94% (active).
